Laboratory results: PubChem BioAssay AID1159580 (chemical genetic matrix, 2015)
Several values for one entry are separate records, joined by “and”; a condition that tells them apart may be missing. Identical values can stand only once. About 2,000 (36%) of roughly 5,500 compounds were called active. About 18% were inconclusive and are not listed. Rule as the data show it: active = normalized growth mostly below about 0.91 (no sharp cut-off); inconclusive = no clear call, values can overlap the other calls; inactive = mostly above about 0.92. The list shows a part of the results.

Test: chemical genetic growth profiling, strain panel (AID 1159580);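 also: tested at 20 µM; growth read once vehicle control cultures reached saturation at 30 °C; 1 = growth at the plate median or of vehicle wells; lower values mean less growth of the strain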
Conditions: S. cerevisiae deletion strains, growth OD

Measured: normalized growth

CC(=O)N[C@@H](CCC(=O)O)C(=O)O
inactive: locus YAL021C, strain ccr4, hits give low values 1.03 | locus YAL026C, strain drs2, hits give low values 1.03 | locus YAL030W, strain snc1, hits give low values 1.01 | locus YBL061C, strain skt5, hits give low values 1.03 | locus YBR009C, strain hhf1, hits give low values 0.994 | locus YBR021W, strain FUR4, hits give low values 1.01 | locus YBR023C, strain chs3, hits give low values 1.03 | locus YBR171W, strain sec66, hits give low values 1.03 | locus YBR229C, strain ROT2, hits give low values 1 | locus YBR231C, strain swc5, hits give low values 1.02 | locus YBR279W, strain paf1, hits give low values 1.02 | locus YCL011C, strain gbp2, hits give low values 1.02 | locus YCL016C, strain dcc1, hits give low values 1.03 | locus YCL029C, strain bik1, hits give low values 1.02 | locus YCL069W, strain vba3, hits give low values 1.02 | locus YCR088W, strain abp1, hits give low values 1.02 | locus YDL005C, strain med2, hits give low values 1.02 | locus YDL035C, strain GPR1, hits give low values 1.01 | locus YDL040C, strain nat1, hits give low values 1.01 | locus YDL074C, strain BRE1, hits give low values 1.02 | locus YDL101C, strain DUN1, hits give low values 1.01 | locus YDL134C, strain PPH21, hits give low values 1.01 | locus YDL185W, strain tfp1, hits give low values 1 | locus YDL192W, strain arf1, hits give low values 1.01 | locus YDR001C, strain nth1, hits give low values 1.02 | locus YDR069C, strain doa4, hits give low values 1.03 | locus YDR101C, strain arx1, hits give low values 1.02 | locus YDR137W, strain rgp1, hits give low values 1.04 | locus YDR150W, strain NUM1, hits give low values 0.99 | locus YDR159W, strain sac3, hits give low values 1.01 | locus YDR162C, strain NBP2, hits give low values 1.01 | locus YDR195W, strain ref2 1.02 | locus YDR297W, strain sur2, hits give low values 1.02 | locus YDR318W, strain mcm21, hits give low values 1.03 | locus YDR334W, strain swr1, hits give low values 1.02 | locus YDR335W, strain msn5, hits give low values 1.02 | locus YDR388W, hits give low values 1.01 | locus YDR392W, strain spt3, hits give low values 1.05 | locus YDR502C, strain sam2, hits give low values 1.01 | locus YEL003W, strain gim4, hits give low values 1.01 | locus YEL037C, strain rad23, hits give low values 1.02 | locus YEL061C, strain CIN8 (second series), hits give low values 1.02 | locus YEL061C, strain CIN8, hits give low values 1.01 | locus YER015W, strain faa2, hits give low values 1.02 | locus YER016W, strain bim1, hits give low values 1.03 | locus YER110C, hits give low values 1.01 | locus YER111C, strain swi4, hits give low values 1.02 | locus YER155C, strain BEM2 (second series), hits give low values 1.01 | locus YER155C, strain BEM2, hits give low values 1.01 | locus YER167W, strain BCK2, hits give low values 1.01 | locus YFR010W, strain ubp6, hits give low values 1.01 | locus YGL078C, strain dbp3, hits give low values 0.996 | locus YGL086W, strain mad1, hits give low values 0.986 | locus YGL167C, strain pmr1, hits give low values 1.02 | locus YGL173C, strain kem1, hits give low values 1.01 | locus YGL227W, strain vid30, hits give low values 1.02 | locus YGL240W, strain doc1, hits give low values 1.01 | locus YGL248W, strain PDE1, hits give low values 1 | locus YGL253W, strain hxk2, hits give low values 1.04 | locus YGR078C, strain PAC10, hits give low values 0.999 | locus YGR135W, strain pre9, hits give low values 1.01 | locus YGR252W, strain gcn5, hits give low values 0.974 | locus YHR013C, strain ard1, hits give low values 1.06 | locus YHR027C, strain rpn1, hits give low values 1.02 | locus YHR030C, strain SLT2, hits give low values 1 and 0.981 | locus YHR079C, strain IRE1 (second series), hits give low values 1.02 | locus YHR079C, strain IRE1, hits give low values 0.981 | locus YHR094C, strain hxt1, hits give low values 1.01 | locus YHR129C, strain ARP1, hits give low values 1 | locus YHR142W, strain chs7, hits give low values 1.05 | locus YHR200W, strain rpn10, hits give low values 1 | locus YIL066C, strain RNR3, hits give low values 1.01 | locus YIL073C, strain SPO22, hits give low values 1.06 | locus YIL125W, strain kgd1, hits give low values 1 | locus YIR030C, strain dcg1, hits give low values 1.01 | locus YJL092W, strain hpr5, hits give low values 1.02 | locus YJL095W, strain BCK1 (second series), hits give low values 1.03 | locus YJL095W, strain BCK1, hits give low values 1.01 and 0.983 | locus YJL115W, strain asf1, hits give low values 1.01 | locus YJL129C, strain trk1, hits give low values 1.04 | locus YJL134W, strain LCB3, hits give low values 1.01 | locus YJL154C, strain vps35, hits give low values 1.02 | locus YJL164C, strain tpk1, hits give low values 1.01 | locus YJL166W, strain qcr8, hits give low values 1 | locus YJL168C, strain set2, hits give low values 1.01 | locus YJL187C, strain SWE1 (second series), hits give low values 1.01 | locus YJL187C, strain SWE1, hits give low values 1.03 | locus YJR043C, strain POL32, hits give low values 0.999 | locus YJR066W, strain TOR1, hits give low values 0.909
